Most compounds without a hit are left out; they make up all but 27% or so of the library.
CYP2C19 inh: inhibitors of human CYP2C19. CYP2C19 Supersomes, luciferin-H EGE luminescence, 30 min. inhibition, % at 5 µM. 96,000 compounds, 21% hits;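 active means CYP2C19 inhibition above a set limit at 5 µM in the primary screen, cut at about 50% in these data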;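 further: plate controls were negative control wells for no effect and 2.5 mM tranylcypromine positive control for full effect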
CYP2C9 act: activators of human CYP2C9. recombinant CYP2C9, luciferin-H conversion, luminescence; hits give high values; factor 1 = untreated enzyme, 0 = blocked. 96,000 compounds, 1.4% hits. P11712. activation factor at 5 µM;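 active means activation factor of 2 or more for CYP2C9 at a 5 µM dose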;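 further: 0 = sulfaphenazole-blocked wells and 1 = vehicle-only wells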
Target sequence (P11712 whole entry, looked up): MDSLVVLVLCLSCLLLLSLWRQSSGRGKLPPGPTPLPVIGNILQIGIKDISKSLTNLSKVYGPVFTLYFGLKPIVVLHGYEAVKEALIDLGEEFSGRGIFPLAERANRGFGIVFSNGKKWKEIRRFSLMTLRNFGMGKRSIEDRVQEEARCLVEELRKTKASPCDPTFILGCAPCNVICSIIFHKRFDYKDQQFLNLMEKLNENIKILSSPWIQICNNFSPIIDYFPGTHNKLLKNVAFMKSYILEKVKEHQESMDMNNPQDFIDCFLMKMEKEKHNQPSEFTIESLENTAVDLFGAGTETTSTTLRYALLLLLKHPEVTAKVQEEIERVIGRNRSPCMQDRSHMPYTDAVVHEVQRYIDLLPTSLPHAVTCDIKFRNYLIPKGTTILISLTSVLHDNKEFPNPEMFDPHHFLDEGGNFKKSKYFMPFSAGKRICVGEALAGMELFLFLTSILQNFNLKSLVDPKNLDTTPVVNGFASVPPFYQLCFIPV
CYP2C9 inh: inhibitors of human CYP2C9; P11712; CYP2C9 Supersomes, luciferin-H conversion, luminescence; inhibition, % at 5 µM; 96,000 compounds, 20% hits; AID 777;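 active means blocking of liver enzyme CYP2C9 beyond about 50% at 5 µM, limit read from the data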
sEH inh: soluble epoxide hydrolase (human) inhibition; P34913; recombinant human sEH enzymatic activity assay; inhibition, % at 2 µM; 91,000 compounds, 0.34% hits; AID 707; in the data active means inhibition above about 80%
CYP2C19 activ: activators of human cytochrome P450 2C19. recombinant CYP2C19, luciferin-H EGE luminescence; hits give high values; 0 = fully inhibited enzyme, 1 = untreated enzyme. 96,000 tested, under 10 active. P33261. activation factor at 5 µM;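 active means activation factor of at least 2 at 5 µM in the primary screen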;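 further: 0 = wells with 2.5 mM tranylcypromine and 1 = vehicle-only wells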
sEH act: activators of human soluble epoxide hydrolase; P34913; purified human sEH enzymatic activity, activator screen; activation, % at 2 µM; 91,000 compounds, 0.04% hits; AID 717; in the data active means activation above about 37%
The depositor's hits bear a star; · = no result shown.

SMILES	CYP2C19 inh	CYP2C9 act	CYP2C9 inh	sEH inh	CYP2C19 activ	sEH act
Cc1ccccc1CNCc1cccnc1	-1	0.8	16	4	1	-2
COc1ccc(S(=O)(=O)Nc2cc(Sc3ncn[nH]3)c(O)c3ccccc23)cc1	97*	0.1	94*	10	0	-10
COc1cc(NS(=O)(=O)c2ccc(NC(=O)C34CC5CC(CC(C5)C3)C4)cc2)ncn1	-1	1.2	-19	1	1	-1
O=C(Cc1cccs1)N(Cc1ccco1)C1(C(=O)NC2CCCC2)CCCCC1	45	0.4	60*	·	0.6	·
C=CCc1cccc(Cl)c1OCCON1C(=O)CCC1=O	55*	0.8	21	-3	0.4	5
C=CCSC1=Nc2sccc2C2=NC(=O)CN12	35	1.1	-6	0	0.7	6
CCOC(=O)Cc1csc(SCc2nc3ccccc3c(=O)[nH]2)n1	45	0.3	73*	-6	0.6	6
CCOc1ccc(-c2nnn(CC(=O)NCc3cccs3)n2)cc1	44	0.9	8	-6	0.6	4
COc1ccc(NC(=O)CC2CCCCC2)cc1OC	94*	0.8	23	24	0.1	-24
Cc1ccc(N=C2NC(=O)C(CC(=O)O)S2)cc1 (stereo unspecified)	-16	1.1	-8	7	1.2	-7
Cc1cc(S(=O)(=O)Nc2c(C)ccc3nsnc23)ccc1F	84*	0.5	51*	-2	0.2	0
COc1ccc(-c2nn(-c3ccccc3)cc2/C=N/N2C(=O)CSC2=S)cc1	8	0.7	30	-1	0.9	0
COc1cccc(C(=O)Nc2c3c(nn2-c2cccc(C)c2C)CS(=O)C3)c1OC (stereo unspecified)	13	0.9	14	-1	0.9	-1
Cc1ccc(-c2nnn(CC(=O)Nc3ccc(S(=O)(=O)N4CCC(C)CC4)cc3)n2)cc1	8	0.6	40	21	0.9	-20
Cc1nnc(NC(=O)CSc2nnc(CNC(=O)c3ccccc3)n2-c2ccccc2)s1	-10	1.1	-8	4	1.1	0
CCN(CC)c1cccc(OC2=NS(=O)(=O)c3ccccc32)c1	2	1.3	-26	-15	1	16
c1ccc(Oc2cccc(NC3=NCCC3)c2)cc1	16	1	0	-14	0.8	13
CS(=O)(=O)Nc1ccc(C(=O)Nc2ccccc2C(=O)N2CCCC2)cc1	4	0.7	31	3	1	-5
Cc1ccc(CC(=O)NC(C)CCc2ccccc2)cc1 (stereo unspecified)	37	0.3	71*	9	0.6	-6
Cc1ccc(S(=O)(=O)N2C(=S)SCC2(C)C)cc1	74*	1.1	-7	·	0.3	·
CSc1ccc(/C=C/C(=O)c2ccc(NC(C)=O)cc2)cc1	51*	0.5	48	-7	0.5	7
Clc1ccccc1CSc1ncn(-c2ccccc2)n1	·	·	·	-11	·	11
CCCCC(=O)Nc1ccc(C(=O)N2CCN(c3ccccc3OC)CC2)cc1	57*	0.2	77*	6	0.4	-7
COc1ccc(S(=O)(=O)N2Cc3ccccc3CC2C(=O)Nc2nccs2)cc1OC (stereo unspecified)	86*	0.3	69*	6	0.1	-6
Cc1ccc2nsnc2c1NS(=O)(=O)c1c(C)ccc2nsnc12	35	0.4	56*	-2	0.6	2
SMILES	CYP2C19 inh	CYP2C9 act	CYP2C9 inh	sEH inh	CYP2C19 activ	sEH act
Cc1cc(NC(=O)CSc2n[nH]c(-c3cccs3)n2)no1	33	0.5	46	·	0.7	·
O=C(O)C1(c2cccc(Cl)c2)CCC1	-1	0.9	8	0	1	-2
CCN(CC)S(=O)(=O)c1ccc(NC(=O)C(C)N(c2ccc(OC)cc2)S(C)(=O)=O)cc1 (stereo unspecified)	7	0.4	56*	5	0.9	-3
COc1ccc(C2C=C(c3ccccc3)Nc3nc(CCCO)nn32)cc1 (stereo unspecified)	28	0.3	67*	-2	0.7	2
O=C(CN(Cc1ccc2c(c1)OCO2)C(=O)CNC(=O)c1ccco1)NC1CCCCC1	61*	0.2	83*	6	0.4	-5
COc1ccc(-n2cnc3c(cnn3CCC#N)c2=N)cc1	77*	0.9	8	-3	0.2	3
CC(=O)Nc1cccc(OCC(=O)Nc2ccc(F)cc2)c1	68*	1.3	-33	-12	0.3	8
O=C(CN1CCN(c2ccccn2)CC1)N1c2ccccc2Sc2ccc(C(F)(F)F)cc21	73*	0.6	44	-12	0.3	10
O=C1C(Cl)=C(N2CCOCC2)C(=O)N1CCc1ccccc1	88*	1	2	11	0.1	-11
C/C(O)=C(/C#N)c1nc2ccccc2[nH]1	-3	1.1	-5	-17	1	14
O=C(O)c1cccc(-c2nnn(Cc3ccccc3Cl)n2)c1	·	·	·	2	·	-2
Cc1oc2c(C)c3oc(=O)c4c(c3cc2c1C)CCC4	80*	0.7	28	-4	0.2	6
Cc1ccc2oc3nc(C)c(C(=O)Nc4cccc(C(F)(F)F)c4)cc3c(=O)c2c1	26	0.1	88*	-10	0.7	8
C=CCn1c(COc2ccc(Cl)cc2)nnc1SCC(=O)N1CC(=O)Nc2ccccc21	31	2.6*	-156	-6	0.7	5
O=C(Nc1ccc2c(c1)OCO2)C1CCCN1C(=O)Nc1cccc(F)c1 (stereo unspecified)	93*	0.8	20	·	0.1	·
O=C1CC(c2ccco2)Cc2nc(Nc3nc(-c4ccccc4)c4ccccc4n3)ncc21 (stereo unspecified)	59*	0.3	68*	-6	0.4	5
C=CCn1c(COc2ccccc2)nnc1SCC(=O)C(C)(C)C	65*	0.6	44	-12	0.4	10
CCOC(=O)N1CCC(NC(=O)c2ccc(NC(=O)C3CCCO3)cc2)CC1 (stereo unspecified)	11	0.9	8	·	0.9	·
COc1ccc(S(=O)(=O)N(Cc2ccc(OC)c(OC)c2)Cc2ccco2)cc1	59*	0.5	46	·	0.4	·
CCOC(=O)C1=C(CSc2nc3c(cc2C#N)CN(C)CC3)OC(N)=C(C#N)C1c1ccccc1 (stereo unspecified)	43	0.6	41	0	0.6	4
CCOC(=O)C1=C(C)Nc2nnnn2C1c1ccccc1Cl (stereo unspecified)	·	·	·	0	·	4
Cc1ccccc1OCC(=O)NC(=S)Nc1ccc2c3c(cccc13)CC2	-5	1.1	-12	-2	1.1	1
Oc1ccccc1Cn1c(-c2ccccc2O)nc2ccccc21	60*	0.3	66*	-9	0.4	12
COc1cccc(-c2noc(CCC(=O)Nc3cccnc3)n2)c1	38	0.5	50	9	0.6	-8
CCOC(=O)NC(NC(=S)Nc1ccccc1[N+](=O)[O-])C(Cl)(Cl)Cl (stereo unspecified)	98*	0.1	93*	4	0	-6
CCCC(=O)NCCCc1nc2ccccc2n1C(C)C	7	1.4	-41	14	0.9	-10

Screening results from PubChem BioAssay.
